# Shown is part of a subset that was picked to be rich in hits.
# IMPase cell inh – membrane-permeable compound that blocks inositol monophosphatase | inhibition (IP1 accumulation), % at 46.1 µM | CHO-M1 cells, IP1 accumulation, HTRF TR-FRET ratio | AID 901 | 120,000 tested, under 10 active; active = well fitted curve in the direction sought with a large enough effect in the signal ratio, not every such curve was filed as active; inconclusive = small, poorly fitted or top-dose-only effect, or a change in a side signal; inactive = no such curve, though single readings can be large or run the other way; the % refers to the signal ratio;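 also: cells stimulated with carbachol in lithium chloride buffer; plate controls were DMSO basal wells for no effect and reference inhibitor wells for full effect; higher means more IMPase inhibition seen as more IP1 and lower FRET ratio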
# Target sequence (P97697 whole entry, looked up): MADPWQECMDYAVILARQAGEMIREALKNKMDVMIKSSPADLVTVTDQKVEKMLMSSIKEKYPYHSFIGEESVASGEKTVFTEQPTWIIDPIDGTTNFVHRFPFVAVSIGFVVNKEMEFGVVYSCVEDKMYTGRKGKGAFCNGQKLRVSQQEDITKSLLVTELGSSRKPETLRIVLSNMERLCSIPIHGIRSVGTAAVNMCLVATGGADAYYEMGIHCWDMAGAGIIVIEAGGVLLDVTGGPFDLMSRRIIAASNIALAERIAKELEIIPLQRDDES
#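 The IP-One HTRF competitive assay in carbachol-stimulated CHO-M1 cells quantifies cellular IP1. Compounds spanned up to 46 uM final, and activity is expressed as AC50 from concentration-response fits of the ratio and donor data.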
# IkB signaling – IkB pathway inhibition in ABC-DLBCL cells; ABC-DLBCL IkBa-CBG/CBR dual luciferase ratio, 4 h; response scale: scaled: untreated 0%, proteasome inhibitor 100%; Potency, µM (series often up to 57.1 µM), without a hit: at the top dose IkBa stabilization activation; 0.04% of 110,000 active; active = well fitted curve in the direction sought with a large enough effect in the signal ratio, not every such curve was filed as active; inconclusive = small, poorly fitted or top-dose-only effect, or a change in a side signal; the % refers to the signal ratio;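 also: potency is read from the fitted curve at half-maximal effect; the direction sought is a rising ratio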
#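 Luminescence ratio of IκBα-fused green versus native red beetle luciferase in OCI-Ly3 cells, 4 h post-doxycycline with compound; red signal alone, scaled from basal (0%) to zero light (-100%), flagged nonspecific or cytotoxic effects.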
# Hsp90 Hop PPI – changes Hsp90-Hop TPR2A binding signal, up or down; 0.44% of 71,000 active; Potency, µM (highest dose often 57 µM), without a hit: top-dose activity change, negative = inhibition; AlphaScreen TPR2A-His6 binding biotin-Hsp90 C-terminal peptide; active = well fitted curve in either direction with a large enough effect; inconclusive = small, poorly fitted or top-dose-only effect, or another doubt; also: potency is read from the fitted curve at half-maximal effect; % is scaled to controls: 0 for no effect and ±100 for the full control effect
# p53ts 32C tox – p53ts cell cytotoxicity, permissive temperature | H1299-p53A138V at 32C, ATP luminescence viability, 24 h | Potency, µM (titrated, usually from 46.1 µM), without a hit: at the top dose activity change, negative = cytotoxicity, usual class: cytotoxic | 0.93% of 130,000 active | AID 924;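 also: potency is read from the fitted curve at half-maximal effect; 0% = DMSO and -100% = full killing by reference compound; nearly all actives have a fitted effect of over 55% in size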
#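 ATP-content luminescence (ATPlite) read-out after 24 h compound exposure at 32C in H1299-p53A138V cells (600/well). Tested up to 46 uM. Normalized to DMSO (0%) and 100 uM tamoxifen (100% killing); Hill-fit AC50.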
# FLuc inh – firefly luciferase inhibition. purified firefly luciferase, luminescence, 8 min. Potency, µM (titrated, usually from 57.1 µM), without a hit: at the highest dose activity change, negative = inhibition, hits mostly inhibitors. 2.2% of 72,000 active. AID 411; also: potency is read from the fitted curve at half-maximal effect; % is scaled to controls: 0 for no effect and ±100 for the full control effect; nearly all actives have a fitted effect of over 40% in size
#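 Substrate buffer containing 10 uM ATP (pH 7.2 imidazole, Mg2+, KCl, detergent, BSA) is dispensed, compound pinned in, then luciferase/luciferin detector mix added. After 8 min at ambient temperature, light output is measured.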
# p53ts 39C tox – kills p53ts cells at the nonpermissive temperature | H1299-p53A138V viability at 39C, ATP luminescence, 24 h | Potency, µM (titrated, usually from 46.1 µM), for the others: at the highest dose activity change, negative = cell killing, usual class: cytotoxic | 1.5% of 130,000 active; also: potency is read from the fitted curve at half-maximal effect; % is scaled to controls: 0 for no effect and ±100 for the full control effect; nearly all actives have a fitted effect of over 55% in size
# Starred values were filed as active, the others as inactive; ? = inconclusive; nt = no result shown; [ ] = dose if it differs, or a comment. Unless noted, calls follow the shape of the dose curve; as a rule, active = well fitted curve in the direction sought with a large enough effect; inconclusive = small, poorly fitted or top-dose-only effect, or another doubt; inactive = no such curve, though single readings can be large; an effect the other way counts as inactive or inconclusive.
SMILES,IMPase cell inh,IkB signaling,Hsp90 Hop PPI,p53ts 32C tox,FLuc inh,p53ts 39C tox
Cc1cc(C)cc(NC(=O)Nc2ccc3nc(N4CCN(C)CC4)cc(C)c3c2)c1,nt,-6%,nt,3%,nt,13µM*
Cc1cc(=O)n2nc(N3CCC(C(=O)Nc4ccc(Br)c(C)c4)CC3)sc2n1,nt,0%,nt,-3%,nt,-7%
[N-]=[N+]=Nc1ccc(C(=O)CSC[C@@H](NC(=O)CC[C@@H](N)C(=O)O)C(=O)NCC(=O)O)cc1,-7,-3%,-1%,16%,0%,11%
Cn1c(-c2ccc(Br)o2)nc2cc(Br)ccc21,-5,-1%,-12%,?,6.3µM*,?
CCCCN(C)CCCNC(=O)Cn1ncc2c3ccccc3n(Cc3ccccc3)c2c1=O,nt,1%,nt,0%,nt,-13%
Cc1ccc(NC(=O)C(=O)NCC(c2cccnc2)N2CCOCC2)cc1Cl (stereo not given),nt,?,nt,?,nt,20µM*
CC(=O)c1cccc(NC(=O)Nc2ccc(C(=O)N3CCCC3)cc2)c1,1,1%,0%,?,2.5µM*,?
CCOc1ccc(-c2nc3ccccc3c(=O)o2)cc1,?,?,nt,2.5µM*,nt,2.5µM*
COc1ccc(-c2cn3c4c(sc3n2)CCCC4)cc1,-6,2%,-9%,6.3µM*,0.63µM*,5µM*
COc1ccccc1Nc1nc(C)cc(=O)[nH]1,-3,3%,-7%,2%,0%,15%
CC(CCc1ccccc1)NC(=O)Cn1ncc2c3ccccc3n(Cc3ccccc3)c2c1=O (stereo not given),nt,0%,nt,-4%,nt,-15%
O=C(Nc1ccc2nc3n(c(=O)c2c1)CCCCC3)c1ccccn1,2,2%,-1%,?,13µM*,?
Cc1ccc(NC(=O)N(Cc2cn(C)c3ccccc23)C2CCCCC2)cc1C,nt,?,nt,?,nt,13µM*
CCCCn1c(=N)n(CCCOc2ccc(F)cc2)c2ccccc21,-1,?,nt,?,nt,10µM*
COc1ccccc1NC(=O)c1ccccc1-c1nc(-c2ccccc2OC)no1,-10[1.84 µM],?,-3%,?,16µM*,-27%
O=C(COC(=O)CCC(=O)c1ccc2c(c1)OCCO2)NCc1ccc2c(c1)OCO2,2,4%,-2%,-9%,25µM*,0%
O=C(Nc1ccc(-c2nc3cc(Cl)ccc3o2)cc1)C1CCCO1 (stereo not given),4,nt,nt,4%,nt,8%
CCC(=O)Nc1ccc2nc(SCCOc3ccc(C)cc3OC)sc2c1,nt,0%,nt,-21%,nt,-25%
O=C(Nc1ccc(-c2nc3ccccc3o2)cc1)C1CCCO1 (stereo not given),0,?,-1%,16µM*,5µM*,10µM*
COc1ccc(C(=O)Nc2ccc3c(c2)OCCO3)cc1,nt,nt,nt,6.3µM*,nt,7.1µM*
COc1ccc(N2Cc3cccc(C(=O)Nc4ccc(C)cc4)c3C2=O)cc1,nt,-1%,nt,7%,nt,-8%
COc1ccccc1Cc1nc2ccccc2nc1SCC(=O)NCc1ccccc1Cl,nt,0%,nt,10%,nt,-20%
Cc1cc2c(cc1S(=O)(=O)Nc1cccc(Cl)c1C)OCCN2C,nt,0%,nt,7%,nt,11%
CCc1nn2c(=O)cc(COC(=O)c3cccs3)nc2s1,nt,?,nt,-1%,nt,-14%
CC(C)=CC(=O)Nc1ccc2c(c1)OCO2,-4,1%,-3%,10µM*,25µM*,?
CCOc1ccc(-c2nc(-c3ccccc3C)no2)cc1,-4,-7%,25%,?,2µM*,?
CC(Oc1ccccc1F)C(=O)N1CCC(c2nc3ccccc3o2)CC1 (stereo not given),nt,?,nt,3%,nt,7%
CCOC(=O)C1=C[C@@]2(CC)CCCN3CCc4c(n1c1ccccc41)C32 (stereo not given in full),nt,nt,nt,6%,nt,9%
CC(C)c1ccc(Cn2ccc3c4c(N)nc(NC5CC5)nc4ccc32)cc1,3,0%,-14%,?,1%,32µM*

# Compound activity as filed in PubChem BioAssay.
